Test results taken from PubChem BioAssay (Tox21).
Results filed as inconclusive are left out. Where a call stands in place of a potency, no number is given. Calls of active or inactive are those of the source. Calls follow the shape of the dose curve; as a rule, active = well fitted cell-killing curve with a large enough effect in the repeat runs; inconclusive = weak or mixed curves, or effect the other way; inactive = no such curve, though single readings can be large or run the other way.

Experiment: qHTS assay for identifying genotoxic compounds that show differential cytotoxicity against isogenic chicken DT40 cell lines with known DNA damage response pathways - wild type cell line (AID 743012); also: nearly all actives have a fitted effect of over 60% in size
Conditions: DT40 wild type chicken cells viability, CellTiter-Glo, 40 h; series mostly up to 68.4 µM
Source text: U.S. Tox21 Program National Center for Advancing Translational Sciences [NCATS] NIH Chemical Genomics Center [NCGC] U.S. Environmental Protection Agency [EPA] National Institutes of Environmental Health Sciences [NIEHS] National Toxicology Program [NTP] U.S. Food and Drug Administration [FDA] Tox21 Assay Overview: DNA repair pathways play a critical role in cellular homeostasis by repairing DNA damage induced by endogenous processes and xenobiotics. Isogenic chicken DT40 cell lines deficient in different DNA repair pathways can be used to identify genotoxic compounds and aid in characterizing the nature of the DNA damage induced. Two DNA repair-deficient cell lines with disrupted genes, Rad54/Ku70 or Rev3, were used to screen the Tox21 10K compound library. Possible genotoxicity was based on the presence of a significant increase in cytotoxicity in one or more of the DNA repair-deficient cell lines compared to that observed in the parental DNA repair-proficient cell line. CellTiter Glo viability assay (Promega, Madison, WI) was used to measure cell viability in these cells after compound treatment. This assay includes the data from the wild type cell line.
Tox21 Assay Protocol Summary: 300 DT40 wild type cells in 5 uL/well were dispensed into white, solid-bottom 1536-well plates using a Multidrop Combi (ThermoFisher Scientific, Waltham, MA) dispenser. After the assay plates were incubated at 37 C/5% CO2 for approximately 0.5 hour, 23 nL of compounds dissolved in DMSO, positive controls or DMSO only was transferred into the assay plate by a pintool work station (Kalypsys, San Diego, CA). The assay plates were incubated at 37 C/5% CO2 for 40 hours. After 5 uL per well of CellTiter-Glo reagent was added into each well of the assay plates, the plates were incubated for 30 min at room temperature and the luminescence intensity of the plates was measured using a ViewLux (PerkinElmer, Shelton, CT) plate reader.
Potency is read from the fitted curve at half-maximal effect.

SMILES | Potency
CCOc1cc(-c2nccc3cc(OC)c(OC)cc23)cc(OCC)c1OCC | 4.22 µM (active)
CCNC(=O)[C@@H]1CCCN1C(=O)[C@H](CCCN=C(N)N)NC(=O)[C@H](CC(C)C)NC(=O)[C@@H](Cc1c[nH]c2ccccc12)NC(=O)[C@H](Cc1ccc(O)cc1)NC(=O)[C@H](CO)NC(=O)[C@H](Cc1c[nH]c2ccccc12)NC(=O)[C@H](Cc1cnc[nH]1)NC(=O)[C@@H]1CCC(=O)N1 | 0.841 µM (active)
CCCCCCCCCCCCOCCCN | inactive
COc1cc2c(cc1OC)[C@@H](c1ccccc1)CN(C)CC2 | 23.7 µM (active)
CC(C)C[C@H](NC(=O)[C@@H](Cc1c[nH]c2ccccc12)NC(=O)[C@H](Cc1ccc(O)cc1)NC(=O)[C@H](CO)NC(=O)[C@H](Cc1c[nH]c2ccccc12)NC(=O)[C@H](Cc1cnc[nH]1)NC(=O)[C@@H]1CCC(=O)N1)C(=O)N[C@@H](CCCN=C(N)N)C(=O)N1CCC[C@@H]1C(=O)NCC(N)=O | inactive
COC(=O)C1=C(C#N)NC(C)=C(C(=O)OC(C)C)C1c1cccc([N+](=O)[O-])c1 (stereo not given) | 13.3 µM (active)
CN1CCN(CCCN2c3ccccc3Sc3ccccc32)CC1 | 9.44 µM (active)
CCCCCCCCCCCCCCCCCCCCCCO | inactive
Oc1cc(O)cc(O)c1 | inactive
Cc1cccc(C)c1NC(=O)NC1=CCCN1C | inactive
CNc1cc(OC)c(C(=O)N[C@H]2CCN(Cc3ccccc3)[C@H]2C)cc1Cl | 5.96 µM (active)
O=C(O)CC/C=C\CC[C@@H]1[C@@H](N2CCCCC2)[C@@H](O)C[C@@H]1OCc1ccc(-c2ccccc2)cc1 | 13.3 µM (active)
COC(=O)CCC[N+](C)(C)C | inactive
C[C@H]1C[C@@H]2[C@H]([C@@H](O)C[C@@]3(C)[C@H]2CC[C@]3(O)C(=O)COC(=O)CCC(=O)O)[C@@]2(C)C=CC(=O)C=C12 | inactive
Nc1nc(=O)n([C@@H]2CS[C@H](CO)O2)cc1F | inactive
CC1=C[C@H](O)CC(C)(C)[C@H]1/C=C/C(C)=C/C=C/C(C)=C/C=C/C=C(C)/C=C/C=C(C)/C=C/C1=C(C)C[C@@H](O)CC1(C)C | 11.9 µM (active)
OC[C@H]1OC([S-])[C@H](O)[C@@H](O)[C@@H]1O.[Au+] (stereo not given in full) | 10.6 µM (active)
O=C(Nc1ccc(Br)cc1)c1cc(Br)c(Br)s1 | 26.6 µM (active)
CCc1ccc2c(c1)N(CC(C)CN(C)C)c1ccccc1S2 (stereo not given) | 6.68 µM (active)
C=CCSSSCC=C | inactive

SMILES | Potency
NCCCC[C@H](NC(=O)[C@@H]1CCCN1C(=O)[C@@H]1CSSC[C@H](N)C(=O)N[C@@H](Cc2ccccc2)C(=O)N[C@@H](Cc2ccccc2)C(=O)N[C@@H](CCC(N)=O)C(=O)N[C@@H](CC(N)=O)C(=O)N1)C(=O)NCC(N)=O | inactive
C/C1=C2N=C(/C=C3N=C(/C(C)=C4\[N-][C@@](C)([C@@H]5N=C1[C@](C)(CCC(=O)NCC(C)OP(=O)(O)O[C@H]1[C@@H](O)[C@@H](n6cnc7cc(C)c(C)cc76)O[C@@H]1CO)[C@H]5CC(N)=O)[C@@](C)(CC(N)=O)[C@@H]4CCC(N)=O)[C@@](C)(CC(N)=O)[C@@H]\3CCC(N)=O)C(C)(C)[C@@H]/2CCC(N)=O.CC(=O)O.[Co] (stereo not given in full) | inactive
CC1(C)S[C@@H]2[C@H](NC(=O)C(N)c3ccccc3)C(=O)N2[C@H]1C(=O)OC1OC(=O)c2ccccc21 (stereo not given in full) | inactive
CC(C)(S)[C@@H](N)C(=O)O | inactive
CC(=O)OC[C@H]1O[C@@H](O[C@H]2[C@H](O)[C@@H](OC(=O)c3ccccc3C(=O)O)[C@H](O)O[C@@H]2COC(C)=O)[C@H](O)[C@@H](OC(=O)c2ccccc2C(=O)O)[C@@H]1O | inactive
CCCN(CC)C(CC)C(=O)Nc1c(C)cccc1C (stereo not given) | inactive
C[C@H](/C=C/[C@H](C)C(C)(C)O)[C@H]1CC[C@H]2/C(=C/C=C3C[C@@H](O)C[C@H](O)C3)CCC[C@]12C | inactive
S=C1SCN(Cc2ccccc2)CN1Cc1ccccc1 | 10.6 µM (active)
Cn1c(O)c(N=NC(N)=S)c2ccccc21 | 5.31 µM (active)
CCC(=O)NS(=O)(=O)c1ccc(-c2c(-c3ccccc3)noc2C)cc1 | inactive
CCCC1C(=O)N2C(N(C)C)=Nc3ccc(C)cc3N2C1=O (stereo not given) | inactive
CCOC(=O)Nc1ccc2c(c1)N(C(=O)CN(C)C)c1ccccc1CC2 | 61.1 µM (active)
c1ccc2c(CCC3CCNCC3)c[nH]c2c1 | 13.3 µM (active)
C[C@H](N)C(=O)N[C@@H](C)P(=O)(O)O | inactive
O=P(O)(O)OC[C@H]1O[C@](O)(COP(=O)(O)O)[C@@H](O)[C@@H]1O | inactive
Clc1ccc(COC(Cn2ccnc2)c2ccc(Cl)cc2Cl)c(Cl)c1 (stereo not given) | 10.1 µM (active)
OCCN1CCN(CC/C=C2/c3ccccc3Sc3ccc(Cl)cc32)CC1 | 9.02 µM (active)
O=C(OC[C@H]1O[C@](O)(COC(=O)c2cccnc2)[C@@H](OC(=O)c2cccnc2)[C@@H]1OC(=O)c1cccnc1)c1cccnc1 | inactive
CCCCCCCN(CC)CCCC(O)c1ccc(NS(C)(=O)=O)cc1 (stereo not given) | 23.7 µM (active)
CO[C@H]1O[C@@H]2O[C@@]3(C)CC[C@H]4[C@H](C)CC[C@@H]([C@H]1C)[C@@]24OO3 | 1.19 µM (active)
